Measured values published in PubChem BioAssay AID504339 (National Center for Advancing Translational Sciences (NCATS), 2011).
The whole screen tested about 390,000 compounds, of which about 17,000 (4.4%) were called active. Inconclusive results (about 8%) are left out. Calls come from the whole dose curve; as a rule, active = well fitted inhibition curve with a large enough effect; inconclusive = small, poorly fitted or top-dose-only effect; inactive = no such curve, though single readings can be large or run the other way. The sample as a whole holds a higher share of actives than the screen did.

biological target: Lysine-specific demethylase 4A (Homo sapiens) (UniProt O75164); assay: qHTS Assay for Inhibitors of JMJD2A-Tudor Domain; details: AlphaScreen JMJD2A-Tudor / H3K4me3 peptide binding; series mostly up to 114 µM; activity change, negative = inhibition: at the top concentration; note: nearly all actives have a fitted effect of over 50% in size
% is set by controls: 0 for no effect and ±100 for the full control effect; potency is the fitted concentration of half-maximal effect.

Chain of Lysine-specific demethylase 4A (Homo sapiens) (O75164 whole entry, looked up, the tested form may be a part): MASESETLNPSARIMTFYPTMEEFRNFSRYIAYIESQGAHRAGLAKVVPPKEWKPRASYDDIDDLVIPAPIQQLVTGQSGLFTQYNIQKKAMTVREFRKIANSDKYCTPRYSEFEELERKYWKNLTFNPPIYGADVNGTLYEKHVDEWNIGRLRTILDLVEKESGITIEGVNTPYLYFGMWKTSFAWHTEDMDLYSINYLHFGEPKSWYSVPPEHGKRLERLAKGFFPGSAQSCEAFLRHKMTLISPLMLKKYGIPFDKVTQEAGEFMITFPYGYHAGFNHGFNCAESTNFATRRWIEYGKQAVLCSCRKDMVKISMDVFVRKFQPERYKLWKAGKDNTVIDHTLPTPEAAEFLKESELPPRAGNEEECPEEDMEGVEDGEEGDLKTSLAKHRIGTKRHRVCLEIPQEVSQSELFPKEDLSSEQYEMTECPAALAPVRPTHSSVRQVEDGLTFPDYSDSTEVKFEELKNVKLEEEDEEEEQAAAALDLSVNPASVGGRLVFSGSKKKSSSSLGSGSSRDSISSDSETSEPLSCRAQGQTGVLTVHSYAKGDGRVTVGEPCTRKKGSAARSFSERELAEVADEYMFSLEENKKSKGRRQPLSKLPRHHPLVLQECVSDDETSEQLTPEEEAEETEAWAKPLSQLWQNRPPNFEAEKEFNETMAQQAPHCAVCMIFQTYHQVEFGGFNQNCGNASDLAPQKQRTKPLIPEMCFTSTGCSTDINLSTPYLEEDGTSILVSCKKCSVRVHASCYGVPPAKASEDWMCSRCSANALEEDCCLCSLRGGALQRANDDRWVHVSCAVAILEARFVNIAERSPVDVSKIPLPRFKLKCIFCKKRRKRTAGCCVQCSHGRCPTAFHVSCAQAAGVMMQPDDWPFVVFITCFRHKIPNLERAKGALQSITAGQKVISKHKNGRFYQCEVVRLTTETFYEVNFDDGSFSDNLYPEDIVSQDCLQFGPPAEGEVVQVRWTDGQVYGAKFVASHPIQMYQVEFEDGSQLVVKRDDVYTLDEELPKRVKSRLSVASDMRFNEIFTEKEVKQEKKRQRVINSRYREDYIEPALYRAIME

Activity change, negative = inhibition, inactive:
Cc1ccc(/C=C/C(=O)Nc2cc(S(=O)(=O)N3CCCCCC3)ccc2OCC(F)(F)F)o1 -8.97%
Oc1ccc2nc(Cc3ccccc3)[nH]c2c1 -15.7%
COc1ccc(NC(=O)Cn2c(=O)n(Cc3ccc(C(=O)NCc4ccccc4Cl)cc3)c(=O)c3ccccc32)cc1 -7.88%
O=C(CSC1=Nc2ccccc2C2=NC(c3ccccc3)C(=O)N12)NCC1CCCO1 (stereo not given) 0.929%
COCCNC(=O)c1ccc2c(c1)N(Cc1cccc(Cl)c1)C(=O)c1ccccc1S2(=O)=O -12.5%
COc1ccccc1CN1CCC(CNC(=O)c2cnn(-c3cccc(Cl)c3)c2C2CCN(C(=O)OC(C)(C)C)CC2)CC1 -15.9%
O=C(Oc1ccc(-c2nc(-c3ccccn3)no2)cc1)c1ccccc1 -11%
O=C(N[C@@H](Cc1ccccc1)C(=O)OCc1ccccc1)c1nc[nH]c1C(=O)NC1CCNCC1 -31.2%
Cc1ccc(CSc2oc(-c3cccs3)nc2S(=O)(=O)c2ccc(C)cc2)cc1 -1.37%
CCOc1cc(C=NNC(=O)CCCC(=O)NN=Cc2ccc(O)c(OCC)c2)ccc1O -9.03%
Cc1ccc(NC(=O)NC(C)c2c(-n3cccc3)sc(C)c2C)c(C)c1 (stereo not given) -9.45%
CN(CC(=O)Nc1ccc(N2CCOCC2)cc1)CC(=O)Nc1ccccc1[N+](=O)[O-] -5.3%
COc1cccc(Cn2c(SCc3ccc(C(=O)N4CCCCC4)cc3)nc3ccncc32)c1 -19.1%
COc1ccc(Cc2nnc(NS(=O)(=O)Cc3ccccc3)s2)cc1 -7.95%
Cc1ccc(C(=O)NCCc2nnc(SCC(=O)Nc3cccc(C(=O)O)c3)n2C)cc1 -5.52%
COc1ccc(NC(=O)CCc2nnc3n(CC(C)C)c(=O)c4ccccc4n23)cc1OC -24.4%
CC(OC(=O)c1ccc2ccccc2n1)C(=O)c1ccccc1 (stereo not given) -2.94% [at 11.4 µM]
CCN1C(=O)c2ccccc2S(=O)c2ccc(C(=O)NCc3ccc(F)cc3)cc21 (stereo not given) 1.68%
C[C@H](NC(=O)c1ccccc1)C(=O)OCC(=O)c1c[nH]c2ccccc12 -10.7%
CN(C(=O)CCN1C(=O)/C(=C/c2ccccc2F)SC1=S)C1CCS(=O)(=O)C1 (stereo not given) -19.3%
Cc1cc(NC(=O)c2cccc(Cl)c2)ccc1-c1cc2ccccc2oc1=O -15%
CC(=O)c1ccc(NC(=O)CSc2nnc(NC(=O)Nc3ccccc3)s2)cc1 4.22%
O=C(Nc1ccccc1)O/N=C1\CCCCC1c1ccc([N+](=O)[O-])cc1[N+](=O)[O-] (stereo not given) -16.2%
CSc1ccc(C2C(C(=O)Nc3ccccc3)=C(C)Nc3nc4ccccc4n32)cc1 (stereo not given) -12.3%
CCc1ccc(-n2nnc(-c3nc(-c4ccccc4)no3)c2C)cc1 -5.52%
Cc1ccc(-n2c(C)cc(C(=O)CSc3nnc4ccccn34)c2C)cc1 -20.1%
Fc1ccc(CSc2nc(NCc3ccccc3)c3ccccc3n2)cc1 23.7%
C=Cc1ccc(Cn2c(C(=O)O)c(CNC3CCCC3)c3ccc(C)cc32)cc1 -29.7%
COc1ccc(Nc2cc(=O)oc3ccccc23)cc1 -22%
O=C1CN(C(=O)Nc2ccccc2C(F)(F)F)C(c2ccccc2)c2c(sc3c2CCCC3)N1 (stereo not given) -11.6%
CCN1C(=O)c2ccccc2Sc2ccc(NC(=O)Cc3ccc(OC)cc3)cc21 -25.2%
CCCCS(=O)(=O)c1oc(-c2cccs2)nc1S(=O)(=O)c1ccccc1 -4.51%
CCOc1ccc2nc(N3CCCC(C(=O)Nc4cc(C)ccc4C)C3)sc2c1 (stereo not given) -27.6%
CN1CCN(CC(O)COCc2ccc3c(c2)OCO3)CC1 (stereo not given) -34.4%
CCOC(=O)C1CCN(C(=O)Nc2ccc(Cl)cc2)CC1 -12.3%
CC(=O)Nc1ccc(NC(=O)COc2ccc(S(=O)(=O)NC(C)c3ccccc3)cc2)cc1 (stereo not given) -12.4%
COc1ccc(CN2CCN(Cc3cn(C)nc3-c3ccccc3)CC2CCO)c(C)c1C (stereo not given) -17.6%
Cc1nc(SCC(=O)Nc2ccc(C(=O)O)cc2)n[nH]1 -1.03%
CCOC(=O)c1ccc(NC(=O)C2CC(=O)Nc3nc4ccccc4n32)cc1 (stereo not given) -10.3%
CC(C)(C)C1CCc2c(sc(NC(=O)c3ccccc3F)c2C(=O)N2CCCCC2)C1 (stereo not given) 2.42%
Cc1ccc(C(=O)N2c3ncnn3C3(CCCCC3)[C@@H]3CCCC[C@@H]32)cc1 -23.8%

Potency, active:
CCn1c(C)c(C)c2cc(C(=O)NCCc3cc(OC)ccc3OC)ccc21 35.5 µM
Cc1ncc(CO)c(/C=N/NC(=O)c2cccc(S(=O)(=O)N3CCCC3)c2)c1O 22.4 µM
CNS(=O)(=O)c1ccc(NC(=O)C2CC(=O)N(c3ccc(Cl)cc3)C2)cc1 (stereo not given) 56.2 µM
N#Cc1c(N)sc2c1CCN(C(=O)OCc1ccccc1)C2 56.2 µM
COC(=O)c1ccc(/C=N/N2C(C)CCCC2C)cc1 (stereo not given) 63.1 µM
O=C(Nc1nnc(Cc2ccccc2)s1)c1cnccn1 50.1 µM
Nc1ccc2[nH]c(=S)sc2c1 3.55 µM
COc1ccc(OCc2n[nH]c(=S)n2N)cc1 3.98 µM
Cc1ccc(Cl)cc1NC(=O)C(C)n1nnc2sc(-c3ccccc3)cc2c1=O (stereo not given) 50.1 µM
